Consider 40 molecules from PubChem BioAssay (Tox21).

Inconclusive results are not listed. Entries that show only a call come without a potency. Unmarked numbers belong to inactive results. Activity calls are given as the source filed them. Calls follow the shape of the dose curve; as a rule, active = well fitted activation curve with a large enough effect in the repeat runs; inconclusive = weak or mixed curves, or effect the other way; inactive = no such curve, though single readings can be large or run the other way.

The nature of this assay: qHTS assay to identify small molecule agonists of the retinoic acid receptor (RAR) signaling pathway (AID 1159553). The settings on record: C3RL4 RARE luciferase reporter, agonist, 6 h; series mostly up to 73.3 µM. The text has this:
National Center for Advancing Translational Sciences [NCATS] NIH Chemical Genomics Center [NCGC] U.S. Environmental Protection Agency [EPA] National Institutes of Environmental Health Sciences [NIEHS] National Toxicology Program [NTP] Assay overview: All-trans Retinoic acid (atRA) is the potent natural metabolite of retinol and plays an important role in normal embryonic development and maintenance of cellular phenotype in adult animals. atRA is the activating ligand for the retinoic acid receptors (RARs) which form heterodimers with retinoid X receptors (RXRs) on the retinoic acid response element (RARE). Through activation of the RAR/RXRs nuclear receptors, atRA regulates the transcription of a large number of protein-coding genes and regulatory RNAs. Intracellular levels of atRA are controlled by the retinol signaling pathway (RSP) that regulates the biosynthesis and catabolism of atRA to maintain physiological levels. Chemicals that interfere with the RSP can cause abnormal intracellular levels of atRA and therefore are potential developmental toxicants. To assess compounds for the potential adverse effect on embryonic development through interfering with retinol signaling, a cell-based RARE luciferase reporter gene assay was used. C3RL4 cell line (OARSA/CFSAN/FDA, Laurel, MD) was used to screen Tox21 10K compound library for identifying activators of the RSP.
Assay Protocol Summary: C3RL4 cells were seeded at 1,000/well in 5 uL of assay medium into white solid 1,536-well tissue culture plates (Greiner Bio-One North America Inc. Monroe, NC) using a Multidrop Combi (Thermo Scientific, Waltham, MA) dispenser. After incubation at 37 C and 5% CO2 for an overnight, 23 nL of compounds dissolved in DMSO, positive control or DMSO only were transferred by a Pintool station (Kalypsys, San Diego, CA). After 6 hr incubation at 37 C and 5% CO2, 5 uL of Amplite Luciferase reagent (AAT Bioquest Inc. Sunnyvale, CA) was added to each assay plate using a Flying Reagent Dispenser (FRD) (Aurora Discovery, San Diego, CA). Luminescence was quantified on a ViewLux plate reader (PerkinElmer, Waltham, MA) after 30 min incubation at room temperature.
As to `O=C(O)CCCl`, the Potency entry was “inactive”.

Consider `Cc1[nH]c(=O)c(C#N)cc1-c1ccc2nccn2c1`, for which the Potency entry was “inactive”.

Regarding `CCCCC/C=C\CCC=O`, the Potency result is “inactive”.

Regarding `Cc1cc2c(cc1S(N)(=O)=O)S(=O)(=O)CCC2`, the Potency entry was “inactive”.

Turning to `C=CCOCC(CC)(CO)COCC=C`, the Potency entry is “inactive”.

In the case of `CCOC(=O)C(=O)OCC`, the Potency entry was “inactive”.

As for `O=C(O)CNC(=O)c1ccc([N+](=O)[O-])cc1`, the Potency entry is “inactive”.

As for `CC(C)(CC(=O)O)C(=O)O`, the Potency result is “inactive”.

Consider `NS(=O)(=O)c1ccccc1Cl`, for which the Potency result was “inactive”.

Turning to `N[C@@H](C(=O)N[C@@H]1C(=O)N2C(C(=O)O)=C(Cl)CS[C@H]12)c1ccccc1`, the activation was 0.152% [at 8.36 µM].

Turning to `C[N+](C)(C)CC(O)CC(=O)[O-]` (stereo not given), the Potency entry is “inactive”.

Consider `C=C(C)C(=O)OCCCCCCCC(C)C`, for which the Potency result was “inactive”.

Regarding `NC(=O)c1ccc([N+](=O)[O-])cc1`, the Potency result is “inactive”.

As for `COCCCOCCCOC`, the Potency entry is “inactive”.

For the molecule `CC(=O)OCC(=O)[C@@]1(O)CCC2C3CCC4=CC(=O)CC[C@]4(C)C3[C@@H](O)C[C@@]21C` (stereo not given in full), the Potency entry was “inactive”.

`CCn1nc(C(=O)O)c(=O)c2cc3c(cc21)OCO3`: the Potency result is “inactive”.

With `CC1=CC(C)C(C=O)CC1` (stereo not given), the Potency result was “inactive”.

Regarding `COCCc1ccc(OCC(O)CNC(C)C)cc1` (stereo not given), the Potency result is “inactive”.

With `CCCCNC(=O)NCCCC`, the Potency entry is “inactive”.

Take `CCCCCCCCS(=O)(=O)Cl`: the Potency entry was “inactive”.

Regarding `CCO/C([O-])=N/c1c[n+](N2CCOCC2)no1`, the Potency result was “inactive”.

`NC(=O)Nc1ccccc1`: the Potency entry was “inactive”.

For `O=C1CCCCCCCCCCCN1`, the Potency result was “inactive”.

As for `CCN(Cc1ccncc1)C(=O)C(CO)c1ccccc1` (stereo not given), the Potency result is “inactive”.

For the molecule `CC(=O)OCC(CCn1cnc2cnc(N)nc21)COC(C)=O`, the Potency result was “inactive”.

Turning to `Nc1ccccc1S(=O)(=O)O`, the Potency result is “inactive”.

`c1cnc(N2CCN(Cc3ccc4c(c3)OCO4)CC2)nc1`: the Potency result is “inactive”.

For `NS(=O)(=O)c1ccc(C(=O)O)cc1`, the Potency result was “inactive”.

For the molecule `OCCOc1ccc(OCCO)cc1`, the Potency entry is “inactive”.

For the molecule `CC(=O)Nc1c(I)cc(I)c(C(=O)O)c1I`, the Potency result was “inactive”.

As to `CCOC(=O)[C@H](CCc1ccccc1)N[C@@H](C)C(=O)N1[C@H](C(=O)O)C[C@@H]2CCC[C@@H]21`, the Potency result was “inactive”.

Consider `CCSC(=O)N(CC(C)C)CC(C)C`, for which the Potency entry was “inactive”.

In the case of `CCOC(=O)c1cccc(N)c1`, the Potency result was “inactive”.

Take `CCN1CCC[C@H]1CNC(=O)c1cc(S(N)(=O)=O)ccc1OC`: the Potency entry is “inactive”.

As for `CCCN1CCCC[C@H]1C(=O)Nc1c(C)cccc1C`, the Potency entry was “inactive”.

For the molecule `CCN(CC)CCOCCOC(=O)C1(c2ccccc2)CCCC1`, the Potency entry was “inactive”.

Regarding `O=C(O)COc1nn(Cc2ccccc2)c2ccccc12`, the Potency result was “inactive”.

As for `Cc1sccc1Br`, the Potency entry was “inactive”.

Regarding `CCOC(=O)CCC(C)=O`, the Potency result was “inactive”.

On to `COC(=O)c1ccc(C)cc1C1=NC(C)(C(C)C)C(=O)N1` (stereo not given), for which the Potency entry was “inactive”.
